About 79,000 compounds went through this panel and 15% of them were active in at least one assay; those are over-represented in the sample as a whole. Active and inactive are the calls of the source. Cut-off read from the data, not from the text of the source: active = growth inhibition above about 70%; inactive = the rest.

One assay can be described thus: NCI Yeast Anticancer Drug Screen. Data for the rad50 strain (AID 155).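 Note: 0% = growth of vehicle-only cultures of the same strain.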 The note with it: S. cerevisiae rad50 strain growth inhibition; at 50.0 µM; active compounds read high. The procedure, abridged: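 Inhibition values express reduced yeast growth in compound-treated cultures relative to vehicle-treated controls.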
Turning to `CCCC(=O)Nc1ccc(OC)cc1`, the growth inhibition is 16.8% (inactive).

In the case of `CCCCOCCOC(=O)Nc1cccc(Cl)c1`, the growth inhibition is 35% (inactive).

Consider `CCCCCc1[nH]c(=O)[nH]c(=O)c1S(=O)(=O)N1CCCCC1`, for which the growth inhibition is 0.15% (inactive).

Turning to `CC(=O)OCCC12CCC(CC1Cl)C2(C)C` (stereo not given), the growth inhibition was -1.45% (inactive).

In the case of `CCCCCCCCCC/C=C/C=O`, the growth inhibition was 57.6% (inactive).

Take `Nc1ccncn1`: the growth inhibition was -20.9% (inactive).

As for `CCN(CC)CCCC(C)n1c(-c2ccc(OC)cc2)nc2cc(Cl)ccc21` (stereo not given), the growth inhibition was -0.65% (inactive).

For `COC(=O)/C=C1\SC(OC)(N(C)c2ccccc2)N(C)C1=O` (stereo not given), the growth inhibition is -25.6% (inactive).

As for `O=C(O)COCC(=O)N(CCOCCN(Cc1ccccc1)C(=O)COCC(=O)O)Cc1ccccc1`, the growth inhibition is -18.4% (inactive).

Take `C=CCOC(=O)c1cccc(C(=O)OCC=C)c1`: the growth inhibition was 12.6% (inactive).

Regarding `CC(=O)Nc1ccc(S(=O)(=O)CCS(=O)(=O)c2ccc(NC(C)=O)cc2)cc1`, the growth inhibition was 7.35% (inactive).

Regarding `CCN(CC)CCNCc1ccc(Cl)cc1`, the growth inhibition was -16.5% (inactive).

With `COc1ccc(/C=C/C(CC(NO)c2ccc(OC)cc2)=N\O)cc1` (stereo not given), the growth inhibition is 0.1% (inactive).

Consider `O=C1OC([C@H](O)c2cccnc2)c2ccccc21` (stereo not given in full), for which the growth inhibition was -17.1% (inactive).

For the molecule `CCCOC(=O)CNC(=O)OC(C)(C)C`, the growth inhibition is 17.6% (inactive).

For the molecule `Cc1cc(N(CCC#N)CCC#N)ccc1C=Nc1ccc(C(=O)NN2C(=O)/C(=C/c3ccc(N(CCC#N)CCC#N)cc3)N=C2c2cc([N+](=O)[O-])ccc2Cl)cc1`, the growth inhibition was 17.9% (inactive).

In the case of `COc1cc(C(C)S(=O)(=O)c2ccc(C)cc2)ccc1O` (stereo not given), the growth inhibition is -2.95% (inactive).

`CC(=O)OC1CCC2(C)C(CCC3C2CC(OC(C)=O)C2(C)C(C(C)CCC(c4ccccc4)c4ccccc4)CCC32)C1` (stereo not given): the growth inhibition is 9.1% (inactive).

For the molecule `CC(=O)NNc1nc(C)c(C(/C=C/c2ccc(Cl)cc2)=N\NS(=O)(=O)c2ccc(C)cc2)s1`, the growth inhibition is 26.1% (inactive).

Consider `Nc1ccccc1N1C(=O)C(Cl)=C(Cl)C1=O`, for which the growth inhibition is 39.5% (inactive).

With `CCCCOC(=O)NC(C)=O`, the growth inhibition is -14.1% (inactive).

For the molecule `CC(=O)SC1CC(=O)OC1=O` (stereo not given), the growth inhibition was -3.1% (inactive).

For `O=C1C(Cc2ccccc2)CCCC1Cc1ccccc1` (stereo not given), the growth inhibition was -5.25% (inactive).

Consider `COC(=O)c1ccc(C)[nH]1`, for which the growth inhibition is -12.8% (inactive).

On to `COC(=O)NC1(NC(=O)OC)NC(=O)c2cc(OC)c(OC)cc2N1`, for which the growth inhibition was 6.25% (inactive).

`O/N=C1\CC2(N3CCOCC3)CCC1(Cc1ccccc1)CC2`: the growth inhibition is 36% (inactive).

Consider `O=C(O)CC/C(=N\Nc1ccc([N+](=O)[O-])cc1[N+](=O)[O-])c1ccccc1`, for which the growth inhibition was 0.7% (inactive).

In the case of `Nc1ccc(S(=O)(=O)NC(=O)NCc2ccccc2)cc1`, the growth inhibition is 0.7% (inactive).

Turning to `C[C@]12CCC(=O)C(O)=C1CCC2=O`, the growth inhibition was 2.6% (inactive).

Take `Nc1ccc2[nH]c(=O)c(=O)[nH]c2c1`: the growth inhibition is 2% (inactive).

In the case of `O=C(CCC1CCCCC1)OCC1CCCO1` (stereo not given), the growth inhibition was 42.1% (inactive).

As for `CCN(CC)N1C(=O)[N+](CC)(CC)N=C1[O-]`, the growth inhibition was -8.55% (inactive).

Turning to `CC(c1ccc(N)cc1)n1cnc2c(Cl)ncnc21` (stereo not given), the growth inhibition is -3.75% (inactive).

On to `COC(=O)Oc1ccccc1C(=O)O`, for which the growth inhibition was -25.2% (inactive).

Regarding `COc1nc(NCCO)nc(OC)n1`, the growth inhibition was 3.35% (inactive).

On to `NC(=O)COc1ncc(Cl)cc1Cl`, for which the growth inhibition is 4.05% (inactive).

Take `O=C1CC=NC(=S)N1`: the growth inhibition is -0.6% (inactive).

In the case of `CCCC(=O)OC(C)CC(C)C` (stereo not given), the growth inhibition is 6% (inactive).

Take `CC(CO)CCC(=O)C(C)C1CC2(C)CCC3C(CCC4CC(O)CCC43C)C2C12SCCS2` (stereo not given): the growth inhibition was 0.6% (inactive).

As for `O=C(Nc1cccc(Cl)c1)Sc1c(Cl)c(Cl)c(Cl)c(Cl)c1Cl`, the growth inhibition is 24.4% (inactive).

The nature of another assay: NCI Yeast Anticancer Drug Screen. Data for the mec2-1 strain (AID 157). The note with it: S. cerevisiae mec2-1 strain, at 50.0 µM, active compounds read high. The procedure, abridged:
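Yeast mec2-1 mutant treated with compound. Readout: growth inhibition vs vehicle controls.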
With `CCCC(=O)Nc1ccc(OC)cc1`, the growth inhibition was 11.2% (inactive).

As for `CCCCOCCOC(=O)Nc1cccc(Cl)c1`, the growth inhibition was 30.7% (inactive).

Take `CCCCCc1[nH]c(=O)[nH]c(=O)c1S(=O)(=O)N1CCCCC1`: the growth inhibition is 28.4% (inactive).

`CC(=O)OCCC12CCC(CC1Cl)C2(C)C` (stereo not given): the growth inhibition is -9.7% (inactive).

In the case of `CCCCCCCCCC/C=C/C=O`, the growth inhibition was 43.5% (inactive).

In the case of `Nc1ccncn1`, the growth inhibition was -0.85% (inactive).

Turning to `CCN(CC)CCCC(C)n1c(-c2ccc(OC)cc2)nc2cc(Cl)ccc21` (stereo not given), the growth inhibition is 8.5% (inactive).

With `COC(=O)/C=C1\SC(OC)(N(C)c2ccccc2)N(C)C1=O` (stereo not given), the growth inhibition is 9.6% (inactive).

For `O=C(O)COCC(=O)N(CCOCCN(Cc1ccccc1)C(=O)COCC(=O)O)Cc1ccccc1`, the growth inhibition is 0.75% (inactive).

On to `C=CCOC(=O)c1cccc(C(=O)OCC=C)c1`, for which the growth inhibition was 23.4% (inactive).

With `CC(=O)Nc1ccc(S(=O)(=O)CCS(=O)(=O)c2ccc(NC(C)=O)cc2)cc1`, the growth inhibition was 4.7% (inactive).

Consider `CCN(CC)CCNCc1ccc(Cl)cc1`, for which the growth inhibition was -38.8% (inactive).

With `COc1ccc(/C=C/C(CC(NO)c2ccc(OC)cc2)=N\O)cc1` (stereo not given), the growth inhibition is -4.25% (inactive).

In the case of `O=C1OC([C@H](O)c2cccnc2)c2ccccc21` (stereo not given in full), the growth inhibition was -24.9% (inactive).

Consider `CCCOC(=O)CNC(=O)OC(C)(C)C`, for which the growth inhibition is 14.8% (inactive).

Regarding `Cc1cc(N(CCC#N)CCC#N)ccc1C=Nc1ccc(C(=O)NN2C(=O)/C(=C/c3ccc(N(CCC#N)CCC#N)cc3)N=C2c2cc([N+](=O)[O-])ccc2Cl)cc1`, the growth inhibition is 10.1% (inactive).

`COc1cc(C(C)S(=O)(=O)c2ccc(C)cc2)ccc1O` (stereo not given): the growth inhibition was -9.3% (inactive).

With `CC(=O)OC1CCC2(C)C(CCC3C2CC(OC(C)=O)C2(C)C(C(C)CCC(c4ccccc4)c4ccccc4)CCC32)C1` (stereo not given), the growth inhibition was -20.4% (inactive).

On to `CC(=O)NNc1nc(C)c(C(/C=C/c2ccc(Cl)cc2)=N\NS(=O)(=O)c2ccc(C)cc2)s1`, for which the growth inhibition was 2.9% (inactive).

As to `Nc1ccccc1N1C(=O)C(Cl)=C(Cl)C1=O`, the growth inhibition is 5.4% (inactive).

Take `CCCCOC(=O)NC(C)=O`: the growth inhibition is -18.9% (inactive).

For `CC(=O)SC1CC(=O)OC1=O` (stereo not given), the growth inhibition is -15.3% (inactive).

Take `O=C1C(Cc2ccccc2)CCCC1Cc1ccccc1` (stereo not given): the growth inhibition was 17.3% (inactive).

Turning to `COC(=O)c1ccc(C)[nH]1`, the growth inhibition is 10.4% (inactive).

As to `COC(=O)NC1(NC(=O)OC)NC(=O)c2cc(OC)c(OC)cc2N1`, the growth inhibition is -10.4% (inactive).

For the molecule `O/N=C1\CC2(N3CCOCC3)CCC1(Cc1ccccc1)CC2`, the growth inhibition is 52.6% (inactive).

Consider `O=C(O)CC/C(=N\Nc1ccc([N+](=O)[O-])cc1[N+](=O)[O-])c1ccccc1`, for which the growth inhibition was 26.4% (inactive).

On to `Nc1ccc(S(=O)(=O)NC(=O)NCc2ccccc2)cc1`, for which the growth inhibition was -5% (inactive).

In the case of `C[C@]12CCC(=O)C(O)=C1CCC2=O`, the growth inhibition is -7.35% (inactive).

Take `Nc1ccc2[nH]c(=O)c(=O)[nH]c2c1`: the growth inhibition is 14.7% (inactive).

As for `O=C(CCC1CCCCC1)OCC1CCCO1` (stereo not given), the growth inhibition was 20.9% (inactive).

In the case of `CCN(CC)N1C(=O)[N+](CC)(CC)N=C1[O-]`, the growth inhibition was 4.15% (inactive).

As to `CC(c1ccc(N)cc1)n1cnc2c(Cl)ncnc21` (stereo not given), the growth inhibition is 18.2% (inactive).

As for `COC(=O)Oc1ccccc1C(=O)O`, the growth inhibition is -22.6% (inactive).

Consider `COc1nc(NCCO)nc(OC)n1`, for which the growth inhibition is -2.5% (inactive).

On to `NC(=O)COc1ncc(Cl)cc1Cl`, for which the growth inhibition is -6.45% (inactive).

As to `O=C1CC=NC(=S)N1`, the growth inhibition is 7% (inactive).

With `CCCC(=O)OC(C)CC(C)C` (stereo not given), the growth inhibition was -13.7% (inactive).

`CC(CO)CCC(=O)C(C)C1CC2(C)CCC3C(CCC4CC(O)CCC43C)C2C12SCCS2` (stereo not given): the growth inhibition was 19.5% (inactive).

Regarding `O=C(Nc1cccc(Cl)c1)Sc1c(Cl)c(Cl)c(Cl)c(Cl)c1Cl`, the growth inhibition is 17.3% (inactive).

Source of the values: PubChem BioAssay (NCI).
